Our source for the inhibition values is PubChem BioAssay AID624330 (Southern Research Specialized Biocontainment Screening …, 2012).

Hit rate of the full screen: of about 340,000 compounds, about 2,100 (0.62%) were called active. The list is a sample of the results. Potency and affinity values are given separately. Unmarked numbers belong to inactive results.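 The calls were made as follows: active = first-screen hits whose inhibition reached a set limit at any dose in the follow-up dose series; inconclusive = inhibition above the set first-screen limit but never retested; inactive = the rest.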

The term inhibition denotes the change of the read-out against control, counted positive when it falls.

Sequence of Rac GTPase-activating protein 1 (Homo sapiens) (Q9H0H5 whole entry, looked up): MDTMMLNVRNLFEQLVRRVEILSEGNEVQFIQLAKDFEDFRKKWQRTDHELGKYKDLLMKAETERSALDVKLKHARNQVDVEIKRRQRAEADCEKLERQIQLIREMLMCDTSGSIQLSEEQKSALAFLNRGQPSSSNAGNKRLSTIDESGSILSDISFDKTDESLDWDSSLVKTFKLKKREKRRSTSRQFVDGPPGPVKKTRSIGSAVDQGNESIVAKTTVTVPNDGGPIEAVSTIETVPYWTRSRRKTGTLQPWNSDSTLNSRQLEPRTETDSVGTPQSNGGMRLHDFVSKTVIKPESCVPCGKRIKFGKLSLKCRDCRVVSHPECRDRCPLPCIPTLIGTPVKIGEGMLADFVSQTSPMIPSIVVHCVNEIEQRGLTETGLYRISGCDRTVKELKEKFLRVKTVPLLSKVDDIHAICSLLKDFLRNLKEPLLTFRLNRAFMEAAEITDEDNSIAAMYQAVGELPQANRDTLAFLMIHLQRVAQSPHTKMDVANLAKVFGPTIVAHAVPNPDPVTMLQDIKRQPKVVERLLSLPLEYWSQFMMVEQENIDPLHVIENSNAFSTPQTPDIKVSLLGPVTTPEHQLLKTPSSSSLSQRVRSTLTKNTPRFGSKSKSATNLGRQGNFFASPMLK

This test has as its target Rac GTPase-activating protein 1 (Homo sapiens) (UniProt Q9H0H5). The test can be described thus: blockers of MgcRacGAP-driven Rac1 GTP hydrolysis – biochemical, ADP Hunter fluorescence, primary and confirmatory, confirmation (AID 624330).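 Also: fluorescence reports GDP produced by GAP-driven GTP hydrolysis.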 The conditions noted are these: MgcRacGAP-stimulated Rac1 GTP hydrolysis, at 30 µM, active compounds read high, GST-tagged Rac1 F28L mutant substrate.
For `CC1(c2nnc(-c3cccc(Cl)c3)o2)CC(c2ccccc2)=NO1` (stereo unspecified), the inhibition was 6.54%. For the compound `CCN(CC)CCCNC(=O)C1CCCN(c2nnc(N3CCCC3=O)s2)C1` (stereo unspecified), the inhibition is 8.15%. Consider `Cc1ccccc1C(=O)N1CCC(C(=O)Nc2ccccn2)CC1`, for which the inhibition is 3.54%.

For `CC1CCCC(C)N1CC(O)COC1CCC(C(C)(C)C)CC1` (stereo unspecified), the inhibition is 8.37%. In the case of `CC(C)(C)c1cccc(OCCCSc2ncccn2)c1`, the inhibition is 4.61%. `O=C(N/C(=C/c1ccc(Br)cc1)C(=O)N1CCCCC1)c1ccccc1F`: the inhibition was 8.71%. For the compound `Cc1cc(Cl)c(OCCCNCc2ccccc2)c(Br)c1`, the inhibition is 30.3%. As to `COCCNCCCCOc1c(Cl)cc(C)cc1Br`, the inhibition was 27.8%. As to `Cc1ccc(OCCNCc2ccccc2)c(C)c1`, the inhibition was 20.6%.

Regarding `Cc1cc(C)c(OCCCNCc2ccccc2)c(Br)c1`, the inhibition was 26.8%.

`C=CCNCCCCOc1c(Cl)cc(C)cc1Br`: the inhibition is 29.7%. The figure for `Cc1cc(C)c(C)c(OCCOCCNCc2ccccc2)c1` is 17.1%.

Regarding `Cc1cc(C(=O)CSc2ccc3c(c2)OCCO3)c(C)n1C1CC1`, the inhibition is 6.62%. Under `COc1ccc(C(=O)/C=C/c2ccccc2OC)c(OC(=O)c2ccc([N+](=O)[O-])cc2)c1` stands 8.99%. Consider `COc1cccc(C2C(C(=O)c3cccs3)=C(O)C(=O)N2CCN2CCOCC2)c1` (stereo unspecified), for which the inhibition is -8.26%.

On to `O=C(NCc1ccccc1Cl)C1CCC(=O)N1Cc1ccc(F)cc1` (stereo unspecified), for which the inhibition was 11.4%. Turning to `CN(CCOc1ccccc1)C(=S)Nc1ccc(OC(F)F)cc1`, the inhibition is 5.1%. `O=C(c1ccc(Cl)cc1)N1CCN(C(=O)C2CCCCC2)CC1`: the inhibition is 7.43%. Consider `O=C1N/C(=C\c2ccccc2)C(O)=C1C=NCc1ccccc1`, for which the inhibition is 3.17%. Under `O=C1N/C(=C/c2ccc(Br)cc2)C(O)=C1C=NCc1ccccc1` stands 3.27%. The figure for `COc1cc(NC(=O)CN2CCC(C(N)=O)(N3CCCCC3)CC2)c(OC)cc1Cl` is 0.16%.

`COc1cc(/C=N/NC(=O)c2c(-c3ccccc3)noc2C)cc(OC)c1OC`: the inhibition is 7.95%. As for `CCOc1ccc(/C=N/NC(=O)c2c(-c3ccccc3)noc2C)cc1`, the inhibition was 10.9%.

Regarding `Cc1onc(-c2ccccc2)c1C(=O)N/N=C/c1cccc(O)c1`, the inhibition is 8.34%. Take `CCCOc1ccc(/C=N/NC(=O)c2c(-c3ccccc3)noc2C)cc1OC`: the inhibition was 7.42%. Regarding `CCOC(=O)c1c(C)n(C)c2cc(Br)c(C)cc12`, the inhibition is -1.61%. With `CCc1nnc(NS(=O)(=O)c2ccc(N=Cc3c(C)[nH]n(-c4cccc(Cl)c4)c3=O)cc2)s1`, the inhibition was 9.47%. As to `Cc1nn(C)cc1CNC(=O)c1ccccc1Br`, the inhibition is -6.9%. Regarding `CC(Oc1ccc2ccc(=O)oc2c1)C(=O)c1ccccc1` (stereo unspecified), the inhibition is 8.03%.

With `NCCNC(=O)c1c(NC(=O)c2ccccc2)sc2c1CCCC2`, the inhibition is 10.3%.

With `CN(C)CCNC(=O)c1c(NC(=O)c2ccccc2)sc2c1CCCC2`, the inhibition is 11.8%. `CCCC(=O)Nc1cc(C)c(NC(=O)c2ccncc2)cn1`: the inhibition was 1.4%. In the case of `CCOc1ccccc1NC(=O)COC(=O)C1CCC1`, the inhibition is 6.3%. Under `O=C1OC2(CCCC2)OC(=O)C1=Cc1c[nH]c2ccccc12` stands 10.5%; under `O=C(O)Cn1cc(/C=C2\SC(=O)N(c3ccccc3)C2=O)c2ccccc21`, 0.86%; under `O=C(O)Cn1cc(/C=C2/NC(=O)N(c3ccc(Cl)cc3)C2=O)c2ccccc21`, 8.99%. As for `O=C1CCCC(=O)C1=Cc1c[nH]c2ccccc12`, the inhibition was 8.99%. In the case of `Clc1ccc(-c2csc(Nc3ccccc3)[n+]2Cc2ccco2)c(Cl)c1`, the inhibition is 4.62%.

For `COC(=O)c1c(C(=O)OC)c2ccccn2c1C(=O)c1ccc([N+](=O)[O-])cc1`, the inhibition is -6.01%. In the case of `Nc1nc2ccc(Br)cc2s1`, the inhibition was 1.67%.

Consider `Cc1nc2ccc(N)cc2s1`, for which the inhibition was 5.78%.

As to `Nc1ccc(-c2nc3cc(N)ccc3s2)cc1`, the inhibition is 7.4%. In the case of `Nc1cccc(-c2nc3ccc(N)cc3s2)c1`, the inhibition is 10.5%. For `Nc1ccc2nc(-c3ccccc3)sc2c1`, the inhibition is 4.03%. Regarding `Nc1ccc2sc(N)nc2c1`, the inhibition was 19.6%. Under `COc1cccc(NC(=O)CN(C)C(=O)/C=C/c2ccc3ccccc3n2)c1` stands 0.53%; under `COc1ccc(-c2nc(N3CCOCC3)nc3n[nH]c(N)c23)cc1`, -3.94%. For `COc1ccc(CCN(C)C2CCCN(S(=O)(=O)c3ccccc3)C2)cc1OC` (stereo unspecified), the inhibition is 10.3%. Consider `O=C(CSc1ncn[nH]1)Nc1ccc(Cl)c(Cl)c1`, for which the inhibition is 12.3%. On to `O=C(O)/C=C/C(=O)Nc1ccc(OCc2ccccc2)cc1`, for which the inhibition was 11.5%.

For `CCOc1[nH]n(-c2ccc(Cl)cc2)c(=O)c1C=NCc1cccnc1`, the inhibition is 7.22%. Under `O=C1OCCC1=Cc1ccccc1` stands -4.26%; under `O=C1OCC/C1=C\c1ccccc1`, 5.73%; under `CC1CCCC(=C\c2ccccc2)/C1=N/O` (stereo unspecified), 9.75%. The figure for `CC1CCC/C(=C\Nc2ccc(C(=O)O)cc2)C1=O` (stereo unspecified) is -1.76%; for `O=C(NC1CCS(=O)(=O)C1)c1cnccn1` (stereo unspecified) it is 6.19%.

`O=C(c1scc2c1CCCC2)N1CCOCC1`: the inhibition was 5.17%. Regarding `O=C(Nn1c(-c2ccc(Br)cc2)nc2ccccc2c1=O)c1cccnc1`, the inhibition was 2.47%. On to `CCCN(CCC)CC(O)CN1C(=O)NC(C)(C)C1=O` (stereo unspecified), for which the inhibition was -0.64%. For the compound `COc1ccc(C(=O)CSc2nnc(-c3cccnc3)n2Cc2ccco2)cc1`, the inhibition was 9.77%.

For `CCCCC(=O)NCc1ccc2c(c1)cc(C)n2C`, the inhibition was 7.65%. `CCCCn1c(N)nc2ccccc21`: the inhibition is 1.51%. Consider `Cc1ccc(N2CC(C(=O)NC(C)CCc3ccccc3)CC2=O)cc1` (stereo unspecified), for which the inhibition is 1.14%. As to `Cc1cc(OCn2ccc(C(=O)O)n2)ccc1Cl`, the inhibition is 15.5%. On to `O=C(c1cccc2ccccc12)N1CCN(Cc2ccccc2F)CC1`, for which the inhibition was 30.9%. In the case of `CCCNC(=S)N1CCN(Cc2ccc3c(c2)OCO3)CC1`, the inhibition is 23.5%. In the case of `CCNC(=S)N1CCN(Cc2ccc3c(c2)OCO3)CC1`, the inhibition was 3.54%. Turning to `O=C(O)c1ccccc1C(=O)N1CCN(Cc2ccc3c(c2)OCO3)CC1`, the inhibition is 6.42%.

For the compound `O=C(c1ccccc1Cl)N1CCN(Cc2ccc3c(c2)OCO3)CC1`, the inhibition was 1.05%. In the case of `O=C(c1ccccc1)c1ccccc1C(=O)N1CCN(Cc2ccccc2F)CC1`, the inhibition is 15.4%.

In the case of `O=C(/C=C/c1cccc(F)c1)N1CCN(c2ccccn2)CC1`, the inhibition is 6.78%. Take `CCOc1ccc(OCCC(=O)Nc2ccc(N3CCOCC3)cc2N2CCOCC2)cc1`: the inhibition is 4.37%.

In the case of `COC(=O)c1ccsc1NC(=O)CN1CCN(c2ncccn2)CC1`, the inhibition was -6.48%. Turning to `O=C(CSc1nc2ncc(Cl)cc2[nH]1)N1CCC(Cc2ccccc2)CC1`, the inhibition is 5.18%. As to `O=C(COc1ccccc1[N+](=O)[O-])Nc1cccc(Cl)c1N1CCOCC1`, the inhibition is 9.17%.

Turning to `COc1cc(OC)c(OC)cc1CNc1cc(C)ccc1OC`, the inhibition is 14.2%. As to `COc1ccc(CNc2cc(C)ccc2C)c(OC)c1OC`, the inhibition was 14.2%. Turning to `COc1cc(CNc2cc(C)ccc2C)cc(OC)c1OC`, the inhibition is 6.31%. With `COc1ccccc1CNc1cc(-c2ccccc2)ccc1OC`, the inhibition is 7.7%. As to `COc1cccc(CNc2nn[nH]n2)c1OC`, the inhibition was 3.59%. In the case of `COc1ccccc1CNc1cc(C)ccc1C`, the inhibition is -1.27%. The figure for `O=C(c1nn2c(C(F)(F)F)cc(-c3ccccc3)nc2c1Cl)N1CCN2CCCC2C1` (stereo unspecified) is 3.99%; for `CC(C)c1ccc(NC(=O)NC2CCN(CC(=O)Nc3cccc4ccccc34)CC2)cc1` it is 13.1%.

In the case of `CNC(=O)C[C@H]1C(=O)N(C2CCCCC2)C[C@@H]1CSC`, the inhibition was 16.8%. As for `Cc1ccccc1Nc1ncnc2c1cnn2C`, the inhibition is 12.2%. Under `O=C(c1ccc(Cl)c(S(=O)(=O)N2CCOCC2)c1)N1CCCC1` stands 3.9%; under `O=C(N1CCCCC1)N1CCN(S(=O)(=O)c2ccc(Cl)cc2)CC1`, 4.45%; under `C=CCNc1nc2c3ccccc3n(C(C)=O)c2s1`, 24.6%. Regarding `CC(=O)n1c2ccccc2c2nc(NC(C)C)sc21`, the inhibition is 5.24%. The figure for `COc1cc(C(=O)NCc2nnc(SCC(=O)N3CCCCC3)o2)cc(OC)c1OC` is 6.92%.

Consider `Cc1cc(C(=O)CS(=O)(=O)c2ccccc2)cc(C)c1O`, for which the inhibition was 10.7%. Turning to `CC1=C/C(=C(/c2ccc(O)c(C)c2)c2ccccc2S(=O)(=O)O)C=CC1=O`, the inhibition is 19.7%.

Consider `CC1=CC(=O)C=C/C1=C(/c1ccc(O)cc1C)c1ccccc1S(=O)(=O)O`, for which the inhibition was 9.36%. For the compound `CC1=C/C(=C(\c2ccc(O)c(C)c2)c2ccccc2S(=O)(=O)O)C=CC1=O`, the inhibition is 3.41%. As for `COc1cc(OC)cc(C(C(=O)NCc2ccccc2)N(Cc2ccco2)C(=O)c2ccno2)c1` (stereo unspecified), the inhibition was 5.98%. `CCc1cc2c(C)ccc(C)c2nc1SCC(=O)Nc1c(C)[nH]c(=O)[nH]c1=O`: the inhibition was -14.5%.

With `CCOC(=O)/C(=N\Nc1ccccc1)P(=O)(c1ccccc1)c1ccccc1`, the inhibition is 5.15%.

Regarding `COc1ccc(C(CNC(=O)CSc2ccccc2C)N(C)C)cc1` (stereo unspecified), the inhibition is 6.46%. For the compound `COC(=O)c1c(NC(=O)CSc2nnnn2-c2ccccc2)sc2c1CCC(C(C)(C)C)C2` (stereo unspecified), the inhibition was 5.4%. As for `CC1CCCC=CC2CC(OC(=O)CN(C)C)CC2C(O)C=CC(=O)O1` (stereo unspecified), the inhibition was 3.18%.

Consider `CC1CCC/C=C/C(=O)c2c(O)cc(O)cc2CC(=O)O1` (stereo unspecified), for which the inhibition was -7.81%.
